Screening results from PubChem.
The list is not random: actives were taken first. Their share in the collection is about 8.8%.
KB-3-1 cytotox: KB-3-1 parental cell cytotoxicity; KB-3-1 viability, CellTiter-Glo ATP luminescence, 72 h; AID 1347075; hit rate 1.4% among 400,000; Potency, µM (highest dose often 46.1 µM), hits mostly cytotoxic; note: potency is the fitted concentration of half-maximal effect; nearly all actives have a fitted effect of over 60% in size
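Parental KB-3-1 adenocarcinoma cells in phenol-red-free DMEM with 10% FBS were pin-treated with compounds at several concentrations, incubated 72 h at 37 °C, and viability read by CellTiter-Glo luminescence; concentration-effect curves were fitted after normalization.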
IL-1B inflam inh: inflammasome signaling inhibition, IL-1 beta readout | hit rate 4.7% among 360,000 | activity change, % at 57.5 µM | THP-1 LPS/ATP IL-1B secretion, AlphaLISA, 16 h; hits give low values | AID 743279; in the data active = activity change below about -50%; inconclusive = mostly about -30% to -49%
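THP-1 cells pretreated 1 hr with compounds (up to 57.5 uM final), then stimulated with LPS (250 ng/mL final) plus ATP (1.25 mM final); secreted IL-1B measured by AlphaLISA after 16 hr, decreased signal indicating inhibition.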
KB-V1 cytotox: KB-V1 MDR subline cytotoxicity; KB-V1 MDR cells viability, CellTiter-Glo, 72 h; Potency, µM (highest dose often 46.1 µM), usual class: cytotoxic; hit rate 3.4% among 400,000; AID 1347076; note: potency is the fitted concentration of half-maximal effect; nearly all actives have a fitted effect of over 60% in size
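In this primary screen, KB-V1 cells overexpressing P-gp are incubated with library compounds (lowest to highest concentration) for 72 h at 37 degrees C before a luminescent ATP viability read.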
HT1080 IDH1KD tx: toxicity to HT-1080 IDH1 knockdown cells (counter line) | HT-1080 IDH1 knockdown viability, ATP luminescence, 48 h | hit rate 2% among 360,000 | AID 686971 | Potency, µM (highest dose often 46.1 µM), for the others: at the top dose activity, negative = toxicity, actives largely listed as cytotoxic;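 note: potency is the fitted concentration of half-maximal effect; 0% = DMSO wells and -100% = cell-free medium wells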
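Using the IDH1-knockdown HT-1080 line run in the same batch and compound series as the NT line, viability after 48 h at 37 °C was determined by CellTiter-Glo luminescence and expressed as % activity.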
HT1080NT lethal: kills 2HG-producing HT-1080-NT fibrosarcoma cells; HT-1080-NT fibrosarcoma viability, CellTiter-Glo ATP luminescence, 48 h; Potency, µM (highest dose often 46.1 µM), for inactives: top-dose activity, negative = less viability, actives largely listed as cytotoxic; hit rate 1.6% among 360,000; AID 686970;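 note: NT is the 2HG producing partner of a matched IDH1 knockdown line; potency is the fitted concentration of half-maximal effect; 0% = DMSO-treated cells and -100% = media-only wells without cells; nearly all actives have a fitted effect of over 55% in size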
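Fibrosarcoma NT cells, 750 per well in 5% FBS RPMI, were exposed to compound for 48 hours. Viability: CellTiter-Glo luminescence.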
* = called active by the depositor; i = inactive; u = inconclusive; x = no result given; ! = not confirmed by another sample; [ ] = another dose, or the depositor's remark. Unless noted, calls come from the whole dose curve; as a rule, active = well fitted curve in the direction sought with a large enough effect; inconclusive = small, poorly fitted or top-dose-only effect, or another doubt; inactive = no such curve, though single readings can be large; an effect the other way counts as inactive or inconclusive. Unless noted, % is set by controls: 0 for no effect and ±100 for the full control effect.

SMILES | KB-3-1 cytotox | IL-1B inflam inh | KB-V1 cytotox | HT1080 IDH1KD tx | HT1080NT lethal
C=CCn1c(=NC(=O)c2ccccc2[N+](=O)[O-])sc2cc(S(C)(=O)=O)ccc21 | i | -2 | i | -6% | -11%
Cc1cccc(NC(=O)C2NC(=O)CC2c2ccccc2)c1C (stereo unspecified) | i | -6 | i | 13% | 17%
Cc1cc(Nc2nc3ccccc3nc2Cl)n(-c2ccccc2)n1 | u | u | 13µM* | 13µM* | u
COc1ccc(C[C@H]2CN3C(=NC[C@@H]3Cc3ccccc3)N2CCNC(=O)c2ccc(C)c(Br)c2)cc1 | u | -52* | u | u | u
CCCOC(=O)c1ccc(Oc2cn[nH]c2-c2ccc(O)cc2O)cc1 | u | 18 | i | -4% | 18µM*
Cc1c(Cl)cccc1N=Cc1ccc([N+](=O)[O-])s1 | i | -102* | i | 10µM* | 13µM*
CCN(CC)c1ccc(CN2CCCCCC2)cc1 | u | -9 | 18µM* | 3% | -6%
O=C1C(Cc2ccc(Br)cc2)SC(=Nc2ccccc2)N1c1ccccc1 (stereo unspecified) | u | 0 | 21µM* | -23% | 0%
O=C(c1cc2cc(Cl)ccc2[nH]1)N1CCN(c2ccc(F)cc2)CC1 | i | -85* | i | -2% | 3%
COc1ccc2[nH]c3c(c2c1)CCN1C(=O)C(CC(=O)NCc2cccc(C(F)(F)F)c2)C[C@H](C(=O)N2CCCCC2)[C@@]31C (stereo partly specified) | i | -53* | i | -16% | -4%
Cc1cc(C)n2nc(C(=O)OCC(=O)N3CC(C)CC(C)C3)nc2n1 (stereo unspecified) | i | 15 | i | 10% | 7%
N/C(=N\OC(=O)CSc1ccccc1)c1ccncc1 | i | 7 | u | 9% | 0%
COc1ccc(/C=C/C(=O)N2CCN(c3ccccn3)CC2)c(OC)c1OC | i | -17 | i | 2% | 5%
O=C(Nc1cccc2c1CCCC2)c1cc([N+](=O)[O-])ccc1Cl | 23µM* | u | u | 21µM* | 16µM*
O=C(c1cn(-c2ccccc2)nc1-c1cccs1)N1CCN(c2ccccc2)CC1 | 8.2µM* | 10 | u | 7.1µM* | u
CSc1ccc(CN2CCN(Cc3ccc([N+](=O)[O-])cc3)CC2)cc1 | u | -67* | 2.1µM* | -29% | u
Cc1c(CCC(=O)NC2CC2)c(=O)oc2cc(O)ccc12 | i | -12 | i | -6% | -4%
COc1ccc2c(c1)C(C)=CC(C)(C)N2S(=O)(=O)c1ccc(Br)cc1 | 4.1µM* | 82 | 3.3µM* | 2.3µM* | 3.3µM*
Cc1ccc(-c2cc3nccc(-c4cc([N+](=O)[O-])ccc4O)n3n2)cc1 | 23µM* | x | u | x | x
Cc1cc(-c2ccc(C(C)C)c(S(=O)(=O)N3CCN(c4ccccc4)CC3)c2)on1 | 5.8µM* | 31 | 12µM* | 1.8µM* | 1.5µM*
CCCCNc1c(-c2ccc(SC(C)CC)cc2)nc2ccccn12 (stereo unspecified) | 18µM*! | 0 | 13µM*! | u | u
O=C(Nc1ccc(F)cc1)c1cc(S(=O)(=O)N2CCOCC2)cs1 | i | 2 | i | -11% | 7%
Cc1cc(C)nc(NS(=O)(=O)c2ccc(NC(=O)c3ccc(O)cc3O)cc2)n1 | i | -11 | i | 5% | 2%
CC12CCC(C(=O)Nc3cccc(Cl)c3)(C(Br)C1=O)C2(C)C (stereo unspecified) | u | 14 | 15µM* | -10% | -14%
CCn1c(CNc2nc3ccccc3n2C(C)C)nc2ccccc21 | i | -28 | 12µM* | -4% | -12%
SMILES | KB-3-1 cytotox | IL-1B inflam inh | KB-V1 cytotox | HT1080 IDH1KD tx | HT1080NT lethal
COc1ccc(N2CCN(CC(=O)Nc3nc(C)cs3)CC2)cc1 | i | 26 | i | 15% | 20%
COc1cc(CNC(C)(C)CO)ccc1OCC(=O)NC(C)(C)C | i | 0 | i | 3% | 10%
CCN(CC)S(=O)(=O)c1csc(C(=O)Nc2ccccn2)c1 | i | 19 | 23µM* | 5% | 3%
COc1cc(/C=N/NC(=O)C2COc3ccccc3O2)ccc1O (stereo unspecified) | i | -9 | i | -1% | -3%
CCOC(=O)CCCc1ccc(/C(C)=N/NC(N)=S)cc1 | u | -2 | 8.2µM* | u | 16µM*
CC(=O)C(=Cc1ccc(-c2ccccc2)cc1)C(=O)c1ccccc1 | u | -112* | u | 23µM* | 15µM*
CC(=O)N1N=C(c2cccc(NS(=O)(=O)c3ccc(C)cc3)c2)CC1c1ccco1 (stereo unspecified) | u | -20 | i | u | -4%
O=C(N/N=C/c1ccc(Br)cc1)c1ccc(NC(=O)c2ccccc2)cc1 | i | 0 | i | 24% | 6%
Cc1ccc(OCCOc2cccc3ccc(C)nc23)c([N+](=O)[O-])c1 | i | 24 | i | -8% | -20%
O=C(CSc1nnc(-c2c[nH]c3ccccc23)o1)N(Cc1ccccc1)c1ccc(F)cc1 | i | -65* | 12µM* | -29%[9.24 µM] | u
CCOc1ccccc1NC1=C(Cl)C(=O)N(Cc2ccccc2)C1=O | u | -5 | i | u | u
Cc1cc(C)nc(N2CCCC(C(=O)NCCc3cccc(F)c3)C2)n1 (stereo unspecified) | i | 4 | 18µM* | -1% | 10%
O=C(c1ccc(-c2ccc([N+](=O)[O-])cc2)o1)N1CCCCCCC1 | u | -54* | i | -5% | u
O=c1nc(/C=C/c2cc([N+](=O)[O-])ccc2Cl)cc(C(F)(F)F)[nH]1 | i | -94* | u | 8% | 4%
COc1cc2c(cc1OC)C(CNC(=O)C=Cc1ccccc1)C2 (stereo unspecified) | i | 42 | i | 1% | 1%
CC(=O)C1CCC2C3CCC4=CC(=O)CCC4(C)C3(F)C(O)CC12C (stereo unspecified) | u | -13 | 5.2µM* | u | 11%
CC(=O)Oc1ccc(-c2cccc(C(=O)N(C)c3ccc(O)cc3)c2)cc1 | i | -3 | i | -8% | -8%
COc1cc(/C=N/N=C(N)N)ccc1OCc1ccccc1Cl | u | -66* | i | -22% | -16%
CC(C)CC1Nc2ncnc(N3CCN(c4ccccc4)CC3)c2N(Cc2ccccc2)C1=O (stereo unspecified) | i | -20 | i | -4% | -27%
Cc1nn2c(-c3ccncc3)ccnc2c1Br | i | 0 | i | -12% | 0%
